KinaseGlo FLuc: Kinase-Glo luciferase inhibition (counter-screen); Q27757; Kinase-Glo luciferase, ATP luminescence, 8 min; Potency, µM (titrated, usually from 38.3 µM), for inactives: at the highest dose activity change, negative = inhibition, hits mostly inhibitors; 0.28% of 200,000 active; further: on the % scale 0 is the no-effect control and ±100 the full control effect; nearly all actives have a fitted effect of over 60% in size
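Compound is pinned into ATP-containing buffer (10 uM ATP, imidazole pH 7.2, 7 mM MgCl2). Kinase-Glo luciferase reagent is then added. Light output is recorded following an 8-min room-temperature incubation.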
HPGD block: blocks human HPGD enzyme activity; P15428; 4.3% of 150,000 active; Potency, µM, inactives show at the top dose activity change, negative = inhibition, actives largely listed as inhibitors; purified HPGD, NADH fluorescence kinetic, PGE2 substrate; active means well fitted inhibition curve with a large enough effect, not every such curve was filed as active; inconclusive means small, poorly fitted or top-dose-only effect, or another doubt; inactive means no such curve, though single readings can be large or run the other way; further: on the % scale 0 is the no-effect control and ±100 the full control effect
Target sequence (P15428 whole entry, looked up): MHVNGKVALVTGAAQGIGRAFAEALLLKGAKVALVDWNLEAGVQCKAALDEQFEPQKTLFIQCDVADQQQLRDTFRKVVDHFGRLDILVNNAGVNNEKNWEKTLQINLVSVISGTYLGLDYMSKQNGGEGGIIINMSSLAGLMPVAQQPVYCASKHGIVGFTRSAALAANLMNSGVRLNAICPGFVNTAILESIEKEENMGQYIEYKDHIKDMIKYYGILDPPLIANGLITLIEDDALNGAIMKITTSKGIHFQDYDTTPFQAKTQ
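20 nM HPGD preincubated 15 min at room temperature with compound in 50 mM Tris-HCl pH 8, 0.01% Tween 20. Started with 1 mM NAD+ and 30 uM prostaglandin E2; NADH fluorescence (360/450 nm) read 5 times over 30-s intervals, last minus first.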
HTT aggregate: reduces HttQ103-GFP aggregates in PC12 cells; PC12 HttQ103-GFP aggregates, Acumen cytometry, 40 h; Potency, µM (titrated, usually from 46.1 µM), for inactives: top-dose activity change, negative = inhibition, actives largely listed as inhibitors; 1.1% of 220,000 active; AID 1688; further: on the % scale 0 is the no-effect control and ±100 the full control effect; nearly all actives have a fitted effect of over 60% in size
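Aggregate formation scored by laser-scanning cytometer (488 excitation, 500–530 emission) in lysed PC12 cells expressing Q103-GFP after 100 nM tebufenozide induction; library tested in dose series, with ATPLite reagent added in the multiplex.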
ALDH1A1 block: ALDH1A1 (human) enzyme inhibition | P00352 | Purified ALDH1A1, NADH fluorescence, propionaldehyde substrate | Potency, µM (titrated, usually from 75.3 µM), inactives show top-dose activity, negative = inhibition, most hits filed as inhibitors | 7.3% of 220,000 active | AID 1030; active means well fitted inhibition curve with a large enough effect, not every such curve was filed as active; inconclusive means small, poorly fitted or top-dose-only effect, or another doubt; inactive means no such curve, though single readings can be large or run the other way;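 further: plate controls were no enzyme wells and a reference inhibitor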
HTT cytoprotect: cytoprotection in Huntington HTT-Q103 PC12 cell model; PC12 HTT-Q103 induced, cytoprotection, ATP luminescence, 40 h; Potency, µM (doses to about 56.4 µM), without a hit: cytoprotection (ATP increase), usual class: activators; 0.14% of 230,000 active; AID 1471; further: % of control where 0% means no effect; nearly all actives have a fitted effect of over 45% in size
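Compounds were screened for protection of PC12 cells against cell death after tebufenozide induction (100 nM final) of mutant Huntingtin exon 1 (Q103) fused to GFP.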
Lamin A splicing: LMNA splicing modulation; HeLa LMNA splicing GFP/RFP minigene ratio, 48 h; Potency, µM (series often up to 46.1 µM), for the others: at the top dose ratio change, negative = inhibition, hits mostly inhibitors; 0.01% of 200,000 active; AID 1487; active means well fitted inhibition curve with a large enough effect in the signal ratio, with a control signal flat, not every such curve was filed as active; inconclusive means small, poorly fitted or top-dose-only effect, or effect the other way, or a change in a side signal; the % refers to the signal ratio; further: on the % scale 0 is the no-effect control and ±100 the full control effect
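Read-out is the ratio of GFP to DsRed2 object intensity, acquired by 488 nm laser-scanning cytometry on HeLa lamin A-EGFP minigene reporter cells. Compound incubation 48 hrs at 37 °C in Opti-MEM with 2% FBS; DMSO 0.5% final.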
Numbers without * were called inactive; u = inconclusive; x = no result shown; [ ] = another dose, or the depositor's remark. A selection: hits, their analogues and other compounds. The true share with any hit is near 9%. Unless noted, the call rests on the fitted dose curve; in most records, active means well fitted curve in the direction sought with a large enough effect; inconclusive means small, poorly fitted or top-dose-only effect, or another doubt; inactive means no such curve, though single readings can be large; an effect the other way counts as inactive or inconclusive. Potency means the concentration at half of the fitted maximal effect.

SMILES	KinaseGlo FLuc	HPGD block	HTT aggregate	ALDH1A1 block	HTT cytoprotect	Lamin A splicing
O=C(Nc1cc(=O)[nH]c2nc(-c3ccccc3)nn12)c1ccccc1Cl	x	x	-11%[9.22 µM]	x	13%[10 µM]	x
CCN(Cc1ccccc1)C(=O)Cn1c(C(C)O)nc2ccccc21 (configuration not stated)	-1%	x	-5%	-2%	5%[10 µM]	20%[46 µM]
CS(=O)(=O)N(Cc1ccc(C(=O)NCc2ccco2)cc1)c1ccccc1	1%	28µM*	-12%	8%	5%	-10%
O=C1/C(=C/c2cccs2)NC(=S)N1C1CC1	7%	16µM*	-3%	u	x	2%
O=C(NCc1ccccc1)/C(=N\O)c1ccccc1	8%	-20%	-8%	12%	0%	-5%
Cc1ccc(S(=O)(=O)NCCC2(C(C)C)CCOC(C)(C)C2)cc1 (configuration not stated)	19%	-8%	-4%	-9%	1%	-4%
O=C(O)c1ccc(-n2nnnc2Oc2ccccc2C(=O)N2CCOCC2)cc1	4%	-3%	-4%	8%	6%	-1%
Cc1cccc(-c2nsc(SCC(=O)NCc3ccco3)n2)c1	-6%	u	4%	u	-12%	u
O=C(c1cc(-c2cccs2)nc2ccccc12)N1CCN(S(=O)(=O)c2cccc(F)c2)CC1	-2%	u	0.63µM*	u	0%	-9%
CCOC(=O)N1CCN(c2c(N3CCN(c4ccc(F)cc4)CC3)c(=O)c2=O)CC1	x	x	-13%[9.22 µM]	x	-13%[10 µM]	x
CCN1C(=O)c2cccc3c(S(=O)(=O)Nc4ccccc4OC)ccc1c23	-1%	-9%	4%	4.5µM*	-21%	u
COc1ccc(/C=N/NC(=O)c2ccc(CSc3nc(C)cc(C)n3)cc2)c(OC)c1OC	3%	35µM*	7%	u	42%[10 µM]	u
Cc1cc(Cl)ccc1OCCCC(=O)NCC1CCCO1 (configuration not stated)	-3%	11µM*	5%	10%	12%	6%
CN(C)S(=O)(=O)c1ccc(Oc2ccccc2)cc1	-1%	-11%	-42%	13%	-15%[0.074 µM]	u
O=C(Cn1nnc(-c2cc(C(F)(F)F)cc(C(F)(F)F)c2)n1)NNC(=S)Nc1ccc(Cl)cc1	x	x	-7%[9.22 µM]	1.3µM*	-10%[10 µM]	x
COc1ccc(-n2nnnc2SCC(=O)N2CCN(C(=O)c3ccco3)CC2)cc1OC	-1%	x	-15%	32µM*	-17%	x
O=C(CCCOc1ccccc1)N1CCCCC1	-29%	4µM*	-1%	-1%	-39%	7%
COCc1[nH][nH]c(=O)c1C=Nc1ccc(Oc2ccccc2)cc1	-2%	-22%	-7%	u	-3%	5%
Cc1ccc2c(c1)c(C)cc[n+]2Cc1ccccc1	x	x	-27%	-7%	18%[10 µM]	u
CC(=O)C(Sc1ccc2nnc(-c3cccnc3)n2n1)C(C)=O	0%	x	-30%	4%	-31%	-4%[9.22 µM]
Cc1ccccc1-n1c([C@@H]2C[C@H]2c2ccccc2)n[nH]c1=S	x	x	-6%[9.22 µM]	u	7%[10 µM]	x
O=C(CCSc1ccc(Cl)cc1)NN=C1CCCCCC1	16%	x	-4%	11µM*	9%	x
N#CC1=C(N)Oc2cc3ccccc3cc2C1c1cccs1 (configuration not stated)	-1%	-5%	20%	u	-58%	u
CCCCOc1ccc(Cl)cc1CSc1n[nH]c(C)n1	-1%	-8%	-6%	6%	-35%	12%
Cc1ccc(NC(=O)Nc2ccnc(-c3cccnc3)n2)cc1	0%	x	u	-3%	3.5µM*	x

High-throughput results from PubChem.
